Assay outcomes from PubChem BioAssay.
BAZ2B inh: BAZ2B (human) inhibition. Q9UIF8. AlphaScreen BAZ2B-H3K14Ac peptide displacement. Potency, µM (highest dose often 114 µM), for the others: at the top dose activity change, negative = inhibition, actives largely listed as inhibitors. actives 4.4% (n = 360,000); note: % is set by controls: 0 for no effect and ±100 for the full control effect; nearly all actives have a fitted effect of over 60% in size
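AlphaScreen displacement of biotin-H3(5-23)K14Ac peptide (50 nM final) from BAZ2B (50 nM final) in PBS pH 7.4, 0.01% Tween-20; complex preformed 30 min RT, then compounds (top 110 uM) 30 min RT, beads 20 min dark.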
G9a block: G9a (human) methyltransferase inhibition. Q96KQ7. G9a H3K9 monomethylation, AlphaScreen, 2 h. Potency, µM (titrated, usually from 102 µM), for the others: at the top dose activity, negative = inhibition, usual class: inhibitors. actives 8.8% (n = 350,000). AID 504332; note: % is set by controls: 0 for no effect and ±100 for the full control effect; nearly all actives have a fitted effect of over 75% in size
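G9a (20 nM) preincubated 15 min RT with compounds, then 500 nM biotinylated H3K9 peptide and 20 uM SAM added; 2 h RT reaction. Monomethyl-H3K9 product detected by AlphaScreen with anti-H3K9me1 antibody, streptavidin donor and anti-rabbit IgG acceptor beads.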
GLS inhibitor: blocks human kidney-isoform glutaminase activity | O94925 | actives 0.21% (n = 410,000) | GLS enzymatic activity, qHTS titration | Potency, µM (top dose mostly 45.5 µM), for the others: at the top dose activity change, negative = inhibition, most hits filed as inhibitors; note: % is set by controls: 0 for no effect and ±100 for the full control effect
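Coupled fluorescence readout: glutamate oxidase/HRP/Amplex Red detect glutamate formed by hKGA from L-glutamine (1 mM solution added). Buffer 45 mM KH2PO4 pH 8.2, 0.02% Tween-20; reads at t0 and 30 min RT.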
HP1b binding inh: blocks HP1-beta chromodomain binding to methylated histone tails. Potency, µM (series often up to 114 µM), for the others: at the highest dose activity change, negative = inhibition, hits mostly inhibitors. actives 0.56% (n = 390,000). AID 540317. AlphaScreen HP1-beta / biotin-H3K9me3 peptide binding. P83916; note: nearly all actives have a fitted effect of over 70% in size
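HP1-beta protein (50 nM final) preincubated 30 min at room temperature with biotinylated H3(1-18)K9me3 peptide (50 nM) in PBS pH 7.4, 0.01% Tween-20, then compound added for 30 min. AlphaScreen streptavidin donor/nickel chelate acceptor beads (10 ug/mL final), 30 min dark, luminescence read.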
JMJD2A Tudor inh: JMJD2A Tudor domain (human) inhibition | AlphaScreen JMJD2A-Tudor / H3K4me3 peptide binding | Potency, µM (doses to about 114 µM), inactives show at the highest dose activity change, negative = inhibition, most hits filed as inhibitors | actives 4.4% (n = 390,000); note: % is set by controls: 0 for no effect and ±100 for the full control effect; nearly all actives have a fitted effect of over 50% in size
L3MBTL1 block: blocks human L3MBTL1; actives 0.66% (n = 230,000); AlphaScreen L3MBTL1–H3K9me1 peptide binding; Q9Y468; Potency, µM (highest dose often 57.1 µM), inactives show at the highest dose activity, negative = inhibition, hits mostly inhibitors; note: % is set by controls: 0 for no effect and ±100 for the full control effect; nearly all actives have a fitted effect of over 60% in size
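L3MBTL1 50 nM + b-AHA-H3(1-15)K9me1 75 nM, 30 min RT; compound added, 30 min RT; streptavidin donor/Ni-chelate acceptor beads 10 ug/mL each final, 30 min RT dark; AlphaScreen read.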
Starred values were filed as active, the others as inactive; [ ] = remark or other dose. Sampled rows, rich in hits. Any-hit rate of the full collection: about 10%. Calls come from the whole dose curve; as a rule, active = well fitted curve in the direction sought with a large enough effect; inconclusive = small, poorly fitted or top-dose-only effect, or another doubt; inactive = no such curve, though single readings can be large; an effect the other way counts as inactive or inconclusive. Potency is the fitted concentration of half-maximal effect.

`CC(=Nc1ccccc1)c1sc2ccccc2c1O` gave BAZ2B inh inconclusive, G9a block inconclusive, GLS inhibitor 7%, HP1b binding inh -15%, JMJD2A Tudor inh 56µM* and L3MBTL1 block 22%.
CCOc1ccc(S(=O)(=O)Nc2ccc3c(c2)N(C(C)=O)CCC3)cc1 was read as BAZ2B inh -17%, G9a block 0%[12.7 µM], GLS inhibitor 9%, HP1b binding inh 22% and JMJD2A Tudor inh 5%.
Screening Cc1csc(NC(=O)CN(C)S(=O)(=O)c2cccc3cccnc23)n1 returned BAZ2B inh -3%, G9a block -3%, GLS inhibitor 9%, HP1b binding inh 59% and JMJD2A Tudor inh -17%.
`C[C@@H](C(=O)NCCc1c[nH]c2ccccc12)[C@@H]1C[C@@]1(C)[C@@H](NC(=O)OCc1ccccc1)c1ccccc1` gave BAZ2B inh -35%, G9a block 45µM*, GLS inhibitor 1%, HP1b binding inh 4%, JMJD2A Tudor inh inconclusive and L3MBTL1 block -10%.
`COc1cc(/C=C/C(=O)c2c(O)cc(C)oc2=O)cc(OC)c1O` gave BAZ2B inh inconclusive, G9a block 45µM*, GLS inhibitor 1%, HP1b binding inh 13% and JMJD2A Tudor inh -35%[57.1 µM].
C/C(=C\c1ccccc1)CN1CCN(C)CC1 was read as BAZ2B inh inconclusive, G9a block 13µM*, GLS inhibitor 1%, HP1b binding inh inconclusive, JMJD2A Tudor inh -100% and L3MBTL1 block -5%.
For CC(C)(C)OC(=O)CC(=O)NNC(=O)c1cc2ccccc2[nH]1 the results were JMJD2A Tudor inh -8%.
For CC(C)C1Nc2ccc(S(N)(=O)=O)cc2C2C=CCC21 (stereo not given) the results were BAZ2B inh inconclusive, G9a block 1.4µM*, GLS inhibitor 12%, HP1b binding inh -8%, JMJD2A Tudor inh inconclusive and L3MBTL1 block -22%.
Cn1c(SCC(=O)c2ccc3c(c2)Cc2ccccc2-3)nnc1-c1cccc(N)c1 was read as BAZ2B inh -11%, G9a block inconclusive, GLS inhibitor 8%, HP1b binding inh 11%, JMJD2A Tudor inh -22% and L3MBTL1 block -14%.
Screening O=c1[nH]c(SCc2ccc(F)cc2)nc2c1CCCC2 returned BAZ2B inh -3%, G9a block inconclusive, GLS inhibitor -2%, HP1b binding inh 34% and JMJD2A Tudor inh 3%.
Screening COc1ccccc1NC(=O)C1=C(C)Nc2nc(SCc3ccccc3)nn2C1c1cccnc1 (stereo not given) returned BAZ2B inh 79µM*, G9a block 1%[59 µM], GLS inhibitor 13%, HP1b binding inh 15% and JMJD2A Tudor inh -19%.
Cc1cccc(Nc2nc(N3CCCCC3)nc(N3CCCCC3)n2)c1 was read as BAZ2B inh 3%, G9a block -2%[59 µM], GLS inhibitor 11%, HP1b binding inh 28%, JMJD2A Tudor inh 7% and L3MBTL1 block 14%.
`CCOc1ccccc1NC(=O)CSc1nccn1-c1ccccc1` gave BAZ2B inh 50µM*, G9a block inconclusive, GLS inhibitor 5%, HP1b binding inh -21%, JMJD2A Tudor inh -33% and L3MBTL1 block -14%.
`COc1ccc(-c2onc(C)c2C)cc1S(=O)(=O)N(C)Cc1ccco1` gave BAZ2B inh -19%, G9a block -6%[59 µM], GLS inhibitor 5%, HP1b binding inh 8% and JMJD2A Tudor inh -23%.
COc1ccc(C(=O)Nc2ccc(NC(=O)c3cccs3)cn2)cc1 was read as BAZ2B inh inconclusive, G9a block 22µM*, GLS inhibitor -6%, HP1b binding inh 32% and JMJD2A Tudor inh inconclusive.
For Cc1ccc2nc(/C(C#N)=C\c3ccc(N4CCCCC4)c([N+](=O)[O-])c3)[nH]c2c1 the results were BAZ2B inh 45µM*, G9a block 14µM*, GLS inhibitor 4%, HP1b binding inh inconclusive and JMJD2A Tudor inh 5.6µM*.
Screening COc1ccc(NC(=O)CC2C(=O)N(c3ccc(F)cc3)C(=O)N2Cc2ccc3c(c2)OCO3)cc1 (stereo not given) returned BAZ2B inh -1%, G9a block -32%[59 µM], GLS inhibitor -5%, HP1b binding inh 43% and JMJD2A Tudor inh -9%.
`O=c1cc(CN2CCN(Cc3ccc(F)cc3)C(CCO)C2)[nH]c2ccccc12` (stereo not given) gave BAZ2B inh -2%, G9a block 25µM*, GLS inhibitor 5%, HP1b binding inh 21%, JMJD2A Tudor inh -27% and L3MBTL1 block 3%.
For COc1ccc(-c2nc3ccccn3c2NCc2ccc3c(c2)OCO3)cc1 the results were BAZ2B inh 50µM*, G9a block inconclusive, GLS inhibitor 16%, HP1b binding inh -7%, JMJD2A Tudor inh inconclusive and L3MBTL1 block -6%.
`FC(F)(F)C(F)(F)C(F)(F)C(F)(F)C(F)(F)F` gave G9a block 1%[12.7 µM] and GLS inhibitor 5%.
`Cc1cc(C)cc(NC(=O)c2cccc(NC(=O)c3ccco3)c2)c1` gave GLS inhibitor -3%, HP1b binding inh 42% and JMJD2A Tudor inh -27%.
`Cc1cc(C)c2nc3sc(=Cc4ccc(-c5ccccc5C(=O)O)o4)c(=O)n3c2c1` gave GLS inhibitor 13µM*.
For Cc1ccc(NC(=O)Cn2c(=O)oc3cc(S(=O)(=O)NCc4ccccc4)ccc32)cc1 the results were BAZ2B inh -1%, G9a block 7%[59 µM], GLS inhibitor 5%, HP1b binding inh 58% and JMJD2A Tudor inh -2%.
For CCOCCCNCC(=O)Nc1ccc(OC(F)(F)F)cc1 the results were BAZ2B inh 79µM*, G9a block 50µM*, GLS inhibitor 6%, HP1b binding inh inconclusive and JMJD2A Tudor inh 40µM*.
For Cc1ccc(-n2c(-c3cn(C)nc3C)n[nH]c2=S)cc1 the results were BAZ2B inh -20% and G9a block inconclusive.
